# HCMV inh = inhibitors of human cytomegalovirus; actives 4.5% (n = 410,000); HFF cells, HCMV-luciferase reporter, 72 h; hits give low values; AID 1259415; activity change, negative = inhibition, % at 57.5 µM; in the data active means activity change below about -60%; inconclusive means no clear call, values can overlap the other calls; inactive means above about -39%
#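 Screen run at 2 compound doses on HFFs infected with reporter HCMV, MOI 1 PFU/cell. Luciferase activity from cell lysates at 72 h post infection gave inhibition relative to buffer-only and Salinomycin wells.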
# FMDV inh = antivirals against foot and mouth disease virus; FMDV antiviral cell-based qHTS; Potency, µM (titrated, usually from 57.9 µM), without a hit: at the top dose activity change, negative = inhibition, most hits filed as inhibitors; actives 1.2% (n = 410,000); calls by dose curve; tested in HEK293T cells; further: read-out not given here; potency means the concentration at half of the fitted maximal effect; nearly all actives have a fitted effect of over 45% in size
# Sm TGR block = blocks Schistosoma mansoni thioredoxin glutathione reductase | purified TGR, DTNB reduction, TNB absorbance 405 nm | Potency, µM (series often up to 114 µM), inactives show at the top dose activity change, negative = inhibition, most hits filed as inhibitors | actives 3% (n = 360,000); further: potency means the concentration at half of the fitted maximal effect; nearly all actives have a fitted effect of over 60% in size
#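 First, TGR (20 nM dispensed) and NADPH were mixed with compound. Second, a 15 min room-temperature incubation followed. Third, further NADPH and then DTNB were added to start the reaction. Finally, TNB absorbance was monitored kinetically.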
# Vaccinia Venus = inhibitors of vaccinia virus (Venus reporter) | Vaccinia virus Venus reporter expression, fluorescence | Potency, µM (series often up to 36.5 µM), without a hit: top-dose activity change, negative = inhibition, actives largely listed as inhibitors | actives 0.46% (n = 330,000) | AID 720580; calls by dose curve; tested in A549 cells; further: potency means the concentration at half of the fitted maximal effect; nearly all actives have a fitted effect of over 30% in size
# VACV mCherry inh = vaccinia inhibition (mCherry reporter). Vaccinia virus mCherry reporter infection, fluorescence. Potency, µM (highest dose often 36.5 µM), inactives show at the highest dose activity change, negative = inhibition, most hits filed as inhibitors. actives 0.63% (n = 310,000). AID 720579; calls by dose curve; tested in A549 cells; further: potency means the concentration at half of the fitted maximal effect; nearly all actives have a fitted effect of over 35% in size
# HCV inh = inhibitors of hepatitis C virus infection | Huh7.5.1 HCVcc-Cre infection, luciferase reporter, 44 h | Potency, µM (series often up to 41.8 µM), inactives show top-dose activity change, negative = inhibition, hits mostly inhibitors | actives 3.4% (n = 340,000) | AID 651820; further: potency means the concentration at half of the fitted maximal effect
#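 Cells seeded at 1,000/well and cultured 4 h, then compounds added followed by HCVcc-Cre virus (~0.5 moi). After 44 h further culture, luciferase substrate was added, plates held 15 min at room temperature, and luminescence read for 15 sec.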
# Starred values were filed as active, the others as inactive; i = inactive; ? = inconclusive; / = not tested or not shown; [ ] = another dose, or the depositor's remark. Compounds with a hit are over-represented: about 9.3% of the library has one in this group of screens. Unless noted, the call rests on the fitted dose curve; in most records, active means well fitted curve in the direction sought with a large enough effect; inconclusive means small, poorly fitted or top-dose-only effect, or another doubt; inactive means no such curve, though single readings can be large; an effect the other way counts as inactive or inconclusive. On the % scale 0 is the no-effect control and ±100 the full control effect.
SMILES,HCMV inh,FMDV inh,Sm TGR block,Vaccinia Venus,VACV mCherry inh,HCV inh
Cc1cc(C)cc(NS(=O)(=O)c2ccc(-c3cc(C)no3)cc2)c1,-80.3*,21.0%,4.8%,?,-28.7%,/
C=CCn1c(O)c(CN2CCN(Cc3ccccc3)CC2)c(C)c(C#N)c1=O,21.6,-14.3%,44.7µM*,7.1%,/,3.7%
Cc1ccc(Cl)cc1Nc1nn2c(=O)c3ccc(C(=O)NCc4ccc(F)cc4)cc3nc2s1,-2.8,-5.7%,40.6%,?,?,/
Cc1ccccc1S(=O)(=O)Cc1ccc(C(=O)NC(C)c2ccccc2)o1 (configuration not stated),-38.4,-5.1%,-14.9%,-17.4%,-19.8%,2.5%
COc1cccc(NC(=O)CN(C)C(=O)CNC(=O)c2sc3ccccc3c2Cl)c1,3.8,37.9%,-1.8%,/,/,-4.5%
CCCCc1c(-c2ccc(OC)c(OC)c2)ncn1CCc1ccccc1OC,-93.6*,?,/,-16.6%,?,/
Nc1ccc2c(c1)OC1(CCCC1)O2,-86.4*,1.41µM*,-18.3%,-17.3%,-16.8%,?
COC(=O)c1sc2nc(CN3CCN(c4ccc(OC)cc4)CC3)[nH]c(=O)c2c1C,-79.9*,-2.9%,-7.3%,3.2%,-12.8%,8.0%
COc1ccc(C(=O)NCCS(=O)(=O)N2CCN(Cc3ccccc3)CC2)cc1,5.1,-21.1%,-0.5%,-2.1%,-8.2%,5.4%[8.37 µM]
O=C(Cc1ccccc1)NCC(=O)Nc1ccc(OC(F)(F)F)cc1,1.3,-4.6%,-8.5%,0.7%,36.9%,1.6%
Cc1cc(C)cc(OCC(=O)Nc2ccc(S(=O)(=O)Nc3onc(C)c3C)cc2)c1,-7.9,-6.2%,2.5%,-3.8%,1.9%,/
COc1ccc(-c2c/c(=N\c3nc(-c4ccccc4)c(C)s3)c3ccccc3o2)cc1O,-95.9*,?,-8.7%,?,/,?
CC(=O)C1=C(O)C(=O)N(CCc2c[nH]c3ccccc23)C1c1ccco1 (configuration not stated),-13.8,-17.3%,39.8µM*,-15.0%,-20.4%,16.4%
O=C(OCc1cc(=O)n2c(n1)sc1ccccc12)c1ccc(O)cc1,9.1,25.2%,-2.4%,9.9%,3.2%,5.8%
O=C(CC1NCCc2ccccc21)Nc1ccccc1 (configuration not stated),18.7,57.6%,?,1.5%,2.9%,-0.5%
Cc1cc(NC(=O)CCl)no1,-81.8*,?,8.91µM*,?,?,?
COCCNC(=O)c1ccc(CN2CCC(Cc3ccccc3)CC2)cc1,-1.8,-9.0%,-6.3%,-10.8%,i,-23.6%
CC(=O)Nc1sc2c(c1C(c1ccccc1Cl)N1CCN(CCO)CC1)CCCC2 (configuration not stated),-24.3,-25.2%,-7.3%,-10.5%,-19.8%,11.2µM*
CCOC(=O)c1ccc(NC(=O)CN2C(=O)C3C4C=CC(C4)C3C2=O)cc1 (configuration not stated),-19.0,-1.8%,-8.3%,-9.2%,-18.3%,-9.0%
O=C(Nc1ccc2nc(-c3cccnc3)[nH]c2c1)c1ccco1,-67.0*,-13.8%,-25.3%,14.9%,25.1%,-18.8%
COc1ccnc(CSC(N)=Nc2ccc(F)cc2)c1,13.7,-6.1%,44.7µM*,-17.6%,-20.1%,-11.4%
CCOC(=O)c1c(C)n(OCc2ccccc2)c2ccc3c(no[n+]3[O-])c12,-31.0,/,-0.5%,-4.4%,i,7.08µM*
CC(=O)c1nnn(-c2c(F)cccc2F)c1C,-33.6,20.8%,0.8%,/,/,1.1%
O=C1CC(c2ccccc2)=Nc2ccccc2N1,-10.6,/,-7.9%,-20.5%,i,3.1%
CC#CC[N+](C)(CC#CC)CC(=O)c1ccccc1,23.4,-10.5%,-9.0%,-2.6%,i,4.5%
CCN(CC(=O)Nc1ccccc1C(F)(F)F)C(=O)CCS(=O)(=O)c1ccc(C)cc1,2.3,?,1.9%,-20.6%,-12.7%,-14.1%
Cc1ccc(S(=O)c2ccc(NC(=O)C3CC3)cc2C#N)cc1 (configuration not stated),-65.7*,?,0.4%,-8.6%,i,?
CCN(CC)S(=O)(=O)c1ccc(OC)c(NC(=O)OCc2ccccc2)c1,-12.3,-5.0%,0.5%,-5.4%,-13.5%,-24.5%

# Compound activity (PubChem BioAssay)
